# Laboratory results published in PubChem BioAssay AID1159580 (chemical genetic matrix, 2015).
# Screen size: about 5,500 compounds; about 2,000 (36%) were called active. Not shown: some 18% with an inconclusive outcome. The list shows a part of the results. Unmarked numbers belong to inactive results. Cut-off read from the data, not from the text of the source: active = normalized growth mostly below about 0.91 (no sharp cut-off); inconclusive = no clear call, values can overlap the other calls; inactive = mostly above about 0.92.
# Assay: chemical genetic growth profiling, strain panel (AID 1159580);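 note: tested at 20 µM; growth read once vehicle control cultures reached saturation at 30 °C; 1 = growth at the plate median or of vehicle wells; lower values mean less growth of the strain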
# Settings: growth OD
# [1] = S. cerevisiae deletion strains, locus YGR078C, strain PAC10, stronger effect = lower value
# [2] = S. cerevisiae deletion strains, locus YJR075W, strain HOC1, stronger effect = lower value
# [3] = S. cerevisiae deletion strains, locus YMR307W, strain GAS1, stronger effect = lower value
# [4] = S. cerevisiae deletion strains, locus YNL128W, strain TEP1, stronger effect = lower value
# [5] = S. cerevisiae deletion strains, locus YNL322C, strain KRE1, stronger effect = lower value
# [6] = S. cerevisiae deletion strains, locus YPL055C, strain LGE1, stronger effect = lower value
# [7] = S. cerevisiae deletion strains, locus YPL241C, strain CIN2, stronger effect = lower value
smiles,measurement,setting,value
S=C(S)OC1CC2CC1C1CCCC21 (stereo unspecified),normalized growth,"S. cerevisiae deletion strains, locus YAL040C, strain CLN3, stronger effect = lower value",1
same,normalized growth,"S. cerevisiae deletion strains, locus YCL061C, strain MRC1 (second series), stronger effect = lower value",1.01
same,normalized growth,"S. cerevisiae deletion strains, locus YDR363W, strain ESC2, stronger effect = lower value",1.02
same,normalized growth,"S. cerevisiae deletion strains, locus YER002W, strain NOP16, stronger effect = lower value",1.01
same,normalized growth,[1],1
same,normalized growth,[2],1
same,normalized growth,[3],1.01
same,normalized growth,[4],1.01
same,normalized growth,"S. cerevisiae deletion strains, locus YNL175C, strain NOP13, stronger effect = lower value",1.02
same,normalized growth,"S. cerevisiae deletion strains, locus YNL197C, strain WHI3, stronger effect = lower value",1.03
same,normalized growth,"S. cerevisiae deletion strains, locus YNL224C, strain SQS1, stronger effect = lower value",1.06
same,normalized growth,[5],1.01
same,normalized growth,"S. cerevisiae deletion strains, locus YOR083W, strain WHI5 (second series), stronger effect = lower value",1
same,normalized growth,[6],0.943
same,normalized growth,[7],1.01
C[C@]12CCC3C(CC[C@H]4C[C@@H](O)CC[C@]34C)C1CC[C@@H]2O (stereo partly specified),normalized growth,"S. cerevisiae deletion strains, locus YAL013W, strain DEP1, stronger effect = lower value",1
same,normalized growth,"S. cerevisiae deletion strains, locus YBR021W, strain FUR4, stronger effect = lower value",1.01
same,normalized growth,"S. cerevisiae deletion strains, locus YBR229C, strain ROT2, stronger effect = lower value",1.03
same,normalized growth,"S. cerevisiae deletion strains, locus YCL029C, strain bik1, stronger effect = lower value",0.968
same,normalized growth,"S. cerevisiae deletion strains, locus YDL035C, strain GPR1, stronger effect = lower value",0.864
same,normalized growth,"S. cerevisiae deletion strains, locus YDL074C, strain BRE1, stronger effect = lower value",0.991
same,normalized growth,"S. cerevisiae deletion strains, locus YDL101C, strain DUN1, stronger effect = lower value",1.01
same,normalized growth,"S. cerevisiae deletion strains, locus YDL134C, strain PPH21, stronger effect = lower value",1.02
same,normalized growth,"S. cerevisiae deletion strains, locus YDL185W, strain tfp1, stronger effect = lower value",0.988
same,normalized growth,"S. cerevisiae deletion strains, locus YDL192W, strain arf1, stronger effect = lower value",0.996
same,normalized growth,"S. cerevisiae deletion strains, locus YDR101C, strain arx1, stronger effect = lower value",1.01
same,normalized growth,"S. cerevisiae deletion strains, locus YDR150W, strain NUM1, stronger effect = lower value",1.02
same,normalized growth,"S. cerevisiae deletion strains, locus YDR162C, strain NBP2, stronger effect = lower value",0.958
same,normalized growth,"S. cerevisiae deletion strains, locus YDR318W, strain mcm21, stronger effect = lower value",0.972
same,normalized growth,"S. cerevisiae deletion strains, locus YDR388W, stronger effect = lower value",1.03
same,normalized growth,"S. cerevisiae deletion strains, locus YDR502C, strain sam2, stronger effect = lower value",1.01
same,normalized growth,"S. cerevisiae deletion strains, locus YEL061C, strain CIN8, stronger effect = lower value",1.03
same,normalized growth,"S. cerevisiae deletion strains, locus YER110C, stronger effect = lower value",1.01
same,normalized growth,"S. cerevisiae deletion strains, locus YER155C, strain BEM2, stronger effect = lower value",1.04
same,normalized growth,"S. cerevisiae deletion strains, locus YER167W, strain BCK2, stronger effect = lower value",0.986
same,normalized growth,"S. cerevisiae deletion strains, locus YGL078C, strain dbp3, stronger effect = lower value",0.973
same,normalized growth,"S. cerevisiae deletion strains, locus YGL086W, strain mad1, stronger effect = lower value",0.954
same,normalized growth,"S. cerevisiae deletion strains, locus YGL248W, strain PDE1, stronger effect = lower value",1.02
same,normalized growth,[1],1
same,normalized growth,"S. cerevisiae deletion strains, locus YGR135W, strain pre9, stronger effect = lower value",0.973
same,normalized growth,"S. cerevisiae deletion strains, locus YGR229C, strain SMI1, stronger effect = lower value",1.02
same,normalized growth,"S. cerevisiae deletion strains, locus YGR252W, strain gcn5, stronger effect = lower value",0.764 (active)
same,normalized growth,"S. cerevisiae deletion strains, locus YHR030C, strain SLT2, stronger effect = lower value",1.04
same,normalized growth,"S. cerevisiae deletion strains, locus YHR079C, strain IRE1 (second series), stronger effect = lower value",0.993
same,normalized growth,"S. cerevisiae deletion strains, locus YHR094C, strain hxt1, stronger effect = lower value",1.02
same,normalized growth,"S. cerevisiae deletion strains, locus YHR129C, strain ARP1, stronger effect = lower value",1.03
same,normalized growth,"S. cerevisiae deletion strains, locus YHR200W, strain rpn10, stronger effect = lower value",0.985
same,normalized growth,"S. cerevisiae deletion strains, locus YIL066C, strain RNR3, stronger effect = lower value",0.953
same,normalized growth,"S. cerevisiae deletion strains, locus YIL073C, strain SPO22, stronger effect = lower value",0.91
same,normalized growth,"S. cerevisiae deletion strains, locus YIL125W, strain kgd1, stronger effect = lower value",1.02
same,normalized growth,"S. cerevisiae deletion strains, locus YIR030C, strain dcg1, stronger effect = lower value",1.03
same,normalized growth,"S. cerevisiae deletion strains, locus YJL095W, strain BCK1, stronger effect = lower value",1.01
same,normalized growth,"S. cerevisiae deletion strains, locus YJL134W, strain LCB3, stronger effect = lower value",1.02
same,normalized growth,"S. cerevisiae deletion strains, locus YJL168C, strain set2, stronger effect = lower value",1.03
same,normalized growth,"S. cerevisiae deletion strains, locus YJL187C, strain SWE1 (second series), stronger effect = lower value",1
same,normalized growth,"S. cerevisiae deletion strains, locus YJR043C, strain POL32, stronger effect = lower value",0.965
same,normalized growth,[2],1.04
same,normalized growth,"S. cerevisiae deletion strains, locus YKL009W, strain mrt4, stronger effect = lower value",0.793 (active)
same,normalized growth,"S. cerevisiae deletion strains, locus YKL068W, stronger effect = lower value",1.02
same,normalized growth,"S. cerevisiae deletion strains, locus YKL085W, strain MDH1 (second series), stronger effect = lower value",1.02
same,normalized growth,"S. cerevisiae deletion strains, locus YKL085W, strain MDH1, stronger effect = lower value",1.02
same,normalized growth,"S. cerevisiae deletion strains, locus YKL190W, strain CNB1, stronger effect = lower value",1.02
same,normalized growth,"S. cerevisiae deletion strains, locus YKR001C, strain vps1, stronger effect = lower value",0.964
same,normalized growth,"S. cerevisiae deletion strains, locus YLR039C, strain RIC1, stronger effect = lower value",0.644 (active)
same,normalized growth,"S. cerevisiae deletion strains, locus YLR058C, strain SHM2, stronger effect = lower value",1.02
same,normalized growth,"S. cerevisiae deletion strains, locus YLR102C, strain apc9, stronger effect = lower value",1.02
same,normalized growth,"S. cerevisiae deletion strains, locus YLR262C, strain YPT6, stronger effect = lower value",0.507 (active)
same,normalized growth,"S. cerevisiae deletion strains, locus YLR268W, strain sec22, stronger effect = lower value",0.997
same,normalized growth,"S. cerevisiae deletion strains, locus YLR330W, strain CHS5, stronger effect = lower value",1.03
same,normalized growth,"S. cerevisiae deletion strains, locus YLR342W, strain FKS1 (second series), stronger effect = lower value",0.87
same,normalized growth,"S. cerevisiae deletion strains, locus YLR371W, strain rom2, stronger effect = lower value",0.994
same,normalized growth,"S. cerevisiae deletion strains, locus YLR418C, strain cdc73, stronger effect = lower value",1.13
same,normalized growth,"S. cerevisiae deletion strains, locus YML016C, strain PPZ1, stronger effect = lower value",1.03
same,normalized growth,"S. cerevisiae deletion strains, locus YML032C, strain rad52, stronger effect = lower value",0.931
same,normalized growth,"S. cerevisiae deletion strains, locus YML124C, strain tub3, stronger effect = lower value",1.03
same,normalized growth,"S. cerevisiae deletion strains, locus YMR078C, strain ctf18, stronger effect = lower value",1.03
same,normalized growth,"S. cerevisiae deletion strains, locus YMR223W, strain ubp8, stronger effect = lower value",0.953
same,normalized growth,"S. cerevisiae deletion strains, locus YMR263W, strain SAP30, stronger effect = lower value",1.01
same,normalized growth,[3],1.02
same,normalized growth,"S. cerevisiae deletion strains, locus YNL067W, strain RPL9B, stronger effect = lower value",0.938
same,normalized growth,[4],1.01
same,normalized growth,"S. cerevisiae deletion strains, locus YNL153C, strain GIM3, stronger effect = lower value",1.03
same,normalized growth,"S. cerevisiae deletion strains, locus YNL233W, strain BNI4, stronger effect = lower value",1.02
same,normalized growth,"S. cerevisiae deletion strains, locus YNL250W, strain rad50, stronger effect = lower value",0.968
same,normalized growth,"S. cerevisiae deletion strains, locus YNL271C, strain bni1, stronger effect = lower value",1
same,normalized growth,"S. cerevisiae deletion strains, locus YNL298W, strain CLA4, stronger effect = lower value",0.895 (active)
same,normalized growth,"S. cerevisiae deletion strains, locus YNL307C, strain MCK1, stronger effect = lower value",0.954
same,normalized growth,[5],1.03
same,normalized growth,"S. cerevisiae deletion strains, locus YNR052C, strain pop2, stronger effect = lower value",0.88 (active)
same,normalized growth,"S. cerevisiae deletion strains, locus YOL006C, strain TOP1, stronger effect = lower value",1.07
same,normalized growth,"S. cerevisiae deletion strains, locus YOL012C, strain htz1",1.81
same,normalized growth,"S. cerevisiae deletion strains, locus YOL147C, strain pex11, stronger effect = lower value",1.04
same,normalized growth,"S. cerevisiae deletion strains, locus YOR061W, strain CKA2, stronger effect = lower value",0.99
same,normalized growth,"S. cerevisiae deletion strains, locus YOR069W, strain VPS5, stronger effect = lower value",1.02
same,normalized growth,"S. cerevisiae deletion strains, locus YOR136W, strain idh2, stronger effect = lower value",1.02
same,normalized growth,"S. cerevisiae deletion strains, locus YOR144C, strain elg1, stronger effect = lower value",1.01
same,normalized growth,"S. cerevisiae deletion strains, locus YOR184W, strain ser1, stronger effect = lower value",0.836 (active)
same,normalized growth,"S. cerevisiae deletion strains, locus YOR316C, strain cot1, stronger effect = lower value",1.03
same,normalized growth,[6],1.01
same,normalized growth,[7],1.02
same,normalized growth,"S. cerevisiae deletion strains, locus YPR119W, strain clb2, stronger effect = lower value",1.04
same,normalized growth,"S. cerevisiae deletion strains, locus YPR141C, strain kar3, stronger effect = lower value",1.04
same,normalized growth,"S. cerevisiae deletion strains, locus YPR163C, strain tif3, stronger effect = lower value",1.01
same,normalized growth,"S. cerevisiae deletion strains, locus YPR167C, strain met16, stronger effect = lower value",1.02
same,normalized growth,"S. cerevisiae deletion strains, strain wtn01, stronger effect = lower value",0.989
same,normalized growth,"S. cerevisiae strains, strain wild type, stronger effect = lower value",0.99
